Rin1-Abl PPI inh: inhibitors of Rin1-Abl protein binding, primary screen, biochemical, TR-FRET | Tyrosine-protein kinase ABL1 (Homo sapiens) + Ras and Rab interactor 1 (Homo sapiens), … | inhibition, % at 7.35 µM | 0.4% of 360,000 active; in the data active means inhibition above about 5%, passing the limit was not always enough
PKA-R1A act: activators of PKA-R1A holoenzyme, primary screen, biochemical, fluorescence polarization, Cy5-IP20, bovine R1A, mouse PKAc; cAMP-dependent protein kinase type I-alpha regulatory subunit (Bos taurus) + …; PKA-R1A dissociation; scaled: DMSO 0%, 113 µM cGMP 100%; activation, % at 11.4 µM; 0.083% of 340,000 active; AID 504707, 2011;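 active means percent activation above the mean of all tested compounds plus 3 SD, cut at about 19% in these data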;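 further: higher means more PKAc released from R1A so a rise in polarization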
IDE cell inh: human IDE inhibitors in live cells, primary screen, fluorescence polarization, HEK cells, FAbetaB substrate. FAbetaB cleavage. inhibition, % at 5.59 µM. 0.41% of 320,000 active. Insulin-degrading enzyme (Homo sapiens), P14735;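 active means percent inhibition above the average of all tested compounds plus 3 SD, set per screening campaign, cut at about 16% in these data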;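 further: IDE supplied by intact live HEK cells; FP after avidin binding of uncleaved biotin substrate so inhibition keeps polarization high; 0% = DMSO wells and 100% = 60 µM reference IDE inhibitor Ii1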
IDE cell activ: human IDE activators in live cells, primary screen, fluorescence polarization, HEK cells, FAbeta-B substrate | Insulin-degrading enzyme (Homo sapiens), P14735 | FAbeta-B cleavage; 0% vehicle, 100% cell-free pure enzyme wells | activation, % at 5.96 µM | 0.073% of 340,000 active | AID 493087, 2011;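 active means activation above the mean of all tested compounds plus 3 SD, set per screening campaign, cut at about 17% in these data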
PKA-R2B activ: activators of PKA-R2B holoenzyme, primary screen, biochemical, fluorescence polarization, Cy5-IP20, human. cAMP-dependent protein kinase catalytic subunit beta (Homo sapiens) + cAMP-dependent …. PKA-R2B holoenzyme dissociation; R2B truncated from residue 108, S112A mutant; 0% DMSO only, 100% 113 µM cGMP. activation, % at 11.4 µM. 0.079% of 340,000 active. AID 504700, 2011;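 active means activation above a cutoff set at the mean over all compounds plus 3 SD, cut at about 18% in these data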;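 further: higher means more holoenzyme dissociation and a rise in polarization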
Target sequence (P31323 whole entry, looked up, other chains not shown, the tested form may be a part): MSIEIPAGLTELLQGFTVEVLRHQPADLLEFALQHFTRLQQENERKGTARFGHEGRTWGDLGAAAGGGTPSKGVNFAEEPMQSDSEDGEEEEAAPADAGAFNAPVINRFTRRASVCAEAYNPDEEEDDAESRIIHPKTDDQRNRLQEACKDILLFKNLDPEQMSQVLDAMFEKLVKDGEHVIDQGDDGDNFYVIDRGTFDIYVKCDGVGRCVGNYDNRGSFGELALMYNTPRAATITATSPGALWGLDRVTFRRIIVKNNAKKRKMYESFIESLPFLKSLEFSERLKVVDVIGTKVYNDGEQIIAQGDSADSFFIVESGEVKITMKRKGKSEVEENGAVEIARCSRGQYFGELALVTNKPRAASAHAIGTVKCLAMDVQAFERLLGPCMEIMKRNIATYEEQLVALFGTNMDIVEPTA
eLon inh: inhibitors of E. coli Lon protease, primary screen, biochemical, fluorescence polarization | P0A9M0 | purified E. coli Lon protease | inhibition, % at 7.94 µM | 0.42% of 360,000 active | AID 602123, 2011; in the data active means inhibition above about 13%, passing the limit was not always enough;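 further: 0% = enzyme with probe and DMSO and 100% = no enzyme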
IDE inh confirm: human IDE inhibitors in live cells, confirmation, fluorescence polarization, HEK cells, FAbetaB substrate; shares compounds with IDE cell inh; FAbetaB cleavage; inhibition, % at 5.59 µM; 51% of 1,200 active; AID 435028, 2010;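 active means mean inhibition across triplicate wells above the cutoff set by the earlier primary insulin-degrading enzyme screen, cut at about 16% in these data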;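 further: 0% = DMSO wells and 100% = 60 µM reference IDE inhibitor Ii1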
HEK293 tox: cytotoxicity in HEK cells, cytotoxicity control for IDE inhibitor project, cell-based, luminescence; shares compounds with IDE cell inh; HEK293 cytotoxicity, ATP luminescence; inhibition, % at 5.59 µM; 28% of 1,200 active; in the data active means inhibition above about 22%;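 further: 0% = vehicle wells and 100% = reference cytotoxic drug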
An asterisk follows results filed as active. Sampled rows, rich in hits. Any-hit rate of the full collection: about 1.3%.

`O=c1onc(-c2ccccc2)c2ccccc12` gave Rin1-Abl PPI inh -1, PKA-R1A act -2, IDE cell inh 16*, IDE cell activ 9, PKA-R2B activ 0, eLon inh 4, IDE inh confirm 7 and HEK293 tox 3.
`Cc1cc(C)n(Cc2ccc(C(=O)O)cc2)n1` gave Rin1-Abl PPI inh 2, PKA-R1A act -7, IDE cell inh 7, IDE cell activ 3, PKA-R2B activ -2 and eLon inh -5.
Screening Cc1ccc(N=Cc2sc(O)c3ccccc23)cc1 returned Rin1-Abl PPI inh 5, PKA-R1A act 5, IDE cell inh 36*, IDE cell activ -24, PKA-R2B activ 3, eLon inh -187, IDE inh confirm 57* and HEK293 tox 11.
For CCOC(=O)CC1OC(=O)c2cc3c(cc21)C(=O)OC3CC(=O)OCC (stereo unspecified) the results were Rin1-Abl PPI inh -1, PKA-R1A act -2, IDE cell inh 3, IDE cell activ 1, PKA-R2B activ 1 and eLon inh -4.
Screening O=C(/C=C/c1ccccc1)c1ccc2c(c1)OCO2 returned Rin1-Abl PPI inh 0, PKA-R1A act 5, IDE cell inh 0, IDE cell activ 3, PKA-R2B activ -2 and eLon inh 4.
`COc1ccc2[nH]c3c(NCc4ccco4)ncnc3c2c1` gave IDE cell inh 38*, IDE inh confirm 18* and HEK293 tox 15.
Screening CCN(CC)S(=O)(=O)c1ccc(NC(=O)COC(=O)CNC(=O)C2CCCCC2)cc1 returned Rin1-Abl PPI inh 3, PKA-R1A act -13, IDE cell activ 6, PKA-R2B activ -2 and eLon inh 5.
O=c1[nH]nc(-c2ccccc2)c2ccccc12 was read as Rin1-Abl PPI inh -2, PKA-R1A act 2, IDE cell inh 5, IDE cell activ -8, PKA-R2B activ -9 and eLon inh 1.
For CCN1C(=O)[C@@H]2Cc3c([nH]c4ccccc34)C(c3ccc(OC)cc3)N2C1=S (stereo partly specified) the results were Rin1-Abl PPI inh 1, PKA-R1A act 1, IDE cell inh 41*, IDE cell activ -47, PKA-R2B activ -10, eLon inh -292, IDE inh confirm 20* and HEK293 tox 61*.
For CCn1c(-c2cc(-c3ccccc3OC)nc3ccccc23)n[nH]c1=S the results were Rin1-Abl PPI inh -1, PKA-R1A act -10, IDE cell inh 16*, IDE cell activ -23, PKA-R2B activ -1, eLon inh -2, IDE inh confirm 10 and HEK293 tox 8.
Screening CCOC(=O)c1c(C)[nH]c(C(=O)COC(=O)CNC(=O)c2ccccc2Cl)c1C returned Rin1-Abl PPI inh 3, PKA-R1A act 10, IDE cell inh 17*, IDE cell activ 2, PKA-R2B activ 5, eLon inh -5, IDE inh confirm 1 and HEK293 tox 13.
COC(=O)CN1C(=S)N(c2ccc(Cl)cc2)C(=O)C1CC(=O)Nc1ccccc1 (stereo unspecified) was read as Rin1-Abl PPI inh 0, PKA-R1A act 6, IDE cell inh -6, IDE cell activ -3, PKA-R2B activ -4 and eLon inh -11.
C=CCNC(=O)c1ccccc1NC(=O)c1ccc(Cl)c(S(=O)(=O)Nc2cc(C)ccc2C)c1 was read as Rin1-Abl PPI inh 2, PKA-R1A act -1, IDE cell inh -3, IDE cell activ 5, PKA-R2B activ 4 and eLon inh -2.
`CC(C)(CC(=O)O)CC(=O)N1CCN(c2nc3ccc(Cl)cc3s2)CC1` gave Rin1-Abl PPI inh 2, PKA-R1A act 8, IDE cell inh 16*, IDE cell activ -30, PKA-R2B activ 0, eLon inh 1, IDE inh confirm 2 and HEK293 tox 14.
For Cc1ccc(NC(=O)CSc2nnc3c(n2)[nH]c2ccccc23)cc1 the results were Rin1-Abl PPI inh 1, PKA-R1A act -1, IDE cell inh 1, IDE cell activ 0, PKA-R2B activ -3 and eLon inh -7.
Screening COc1cc(/C=C2\SC(=Nc3ccccc3)NC2=O)cc(Cl)c1O returned Rin1-Abl PPI inh 0, PKA-R1A act 4, IDE cell inh 134*, IDE cell activ -112, PKA-R2B activ 2, eLon inh -489, IDE inh confirm 150* and HEK293 tox 28*.
Screening Cc1cc2cc(C(c3nnnn3Cc3ccccc3)N3CCc4ccccc43)c(=O)[nH]c2cc1C (stereo unspecified) returned Rin1-Abl PPI inh -6, PKA-R1A act -11, IDE cell inh 16*, IDE cell activ 1, PKA-R2B activ -11, eLon inh -1, IDE inh confirm 3 and HEK293 tox 9.
Screening c1ccc(-n2nnc3ccccc32)cc1 returned Rin1-Abl PPI inh 2, PKA-R1A act 2, IDE cell inh 5, IDE cell activ 1, PKA-R2B activ 4 and eLon inh -11.
CCN(CC)c1ccc2cc(-c3nc4ccccc4[nH]3)c(=O)oc2c1 was read as Rin1-Abl PPI inh -20, PKA-R1A act 6, IDE cell inh 39*, IDE cell activ 25*, PKA-R2B activ 0, eLon inh -193, IDE inh confirm 26* and HEK293 tox 50*.
For COc1cc(/C=N/Nc2nc3ccccc3[nH]2)cc(OC)c1O the results were Rin1-Abl PPI inh -1, PKA-R1A act -1, IDE cell inh 18*, IDE cell activ -1, PKA-R2B activ -13, eLon inh -5, IDE inh confirm 1 and HEK293 tox 24*.

Assay outcomes deposited in PubChem by The Scripps Research Institute Molecular Screening Center.
